Screening results as filed in PubChem.
Rows were chosen to be rich in hits. Some 12% of all compounds tested hit in one or more screens of this group.
BAZ2B inh – qHTS Assay for Inhibitors of BAZ2B; Bromodomain adjacent to zinc finger domain protein 2B (Homo sapiens), Q9UIF8; AID 504333, 2011; actives 4.4% (n = 360,000); AlphaScreen BAZ2B-H3K14Ac peptide displacement; Potency, µM (doses to about 114 µM), for inactives: at the highest dose activity change, negative = inhibition, actives largely listed as inhibitors; further: on the % scale 0 is the no-effect control and ±100 the full control effect; nearly all actives have a fitted effect of over 60% in size
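Complex of BAZ2B and biotin-H3K14Ac (50 nM apiece) forms over 30 min at RT, then faces library compounds up to 110 uM for another 30 min; AlphaScreen beads added, 20 min dark incubation, luminescence read.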
JMJD2A Tudor – qHTS Assay for Inhibitors of JMJD2A-Tudor Domain | Lysine-specific demethylase 4A (Homo sapiens), O75164 | AlphaScreen JMJD2A-Tudor / H3K4me3 peptide binding | Potency, µM (top dose mostly 114 µM), inactives show top-dose activity change, negative = inhibition, hits mostly inhibitors | actives 4.4% (n = 390,000); further: on the % scale 0 is the no-effect control and ±100 the full control effect; nearly all actives have a fitted effect of over 50% in size
Sfp inh – qHTS Assay for Inhibitors of Bacillus subtilis Sfp phosphopantetheinyl transferase (PPTase); 4'-phosphopantetheinyl transferase ffp (Bacillus subtilis), Q9F4F7; Biochemical Sfp PPTase activity, qHTS; Potency, µM, without a hit: largest response in the series, negative = inhibition, actives largely listed as inhibitors; actives 3.5% (n = 310,000); AID 1490, 2009;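 further: the enzyme is Sfp with the accession as filed and its product quenches rhodamine fluorescence; 0% = enzyme reaction without inhibitor and -100% = no enzyme wells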
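Buffer: 50 mM Hepes-Na pH 7.6, 10 mM MgCl2, 0.01% Nonidet P-40, 0.01% BSA. Enzyme 15 nM, pre-exposed to compound 15 min; substrates then added and fluorescence change tracked over 30 min.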
G9a inh – qHTS Assay for Inhibitors of Histone Lysine Methyltransferase G9a | Histone-lysine N-methyltransferase EHMT2 (Homo sapiens), Q96KQ7 | G9a H3K9 monomethylation, AlphaScreen, 2 h | Potency, µM (titrated, usually from 102 µM), for inactives: top-dose activity, negative = inhibition, most hits filed as inhibitors | actives 8.8% (n = 350,000) | AID 504332, 2011; further: on the % scale 0 is the no-effect control and ±100 the full control effect; nearly all actives have a fitted effect of over 75% in size
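Step 1: enzyme (final 20 nM) with compound, 15 min RT. Step 2: substrate peptide 500 nM and SAM 20 uM, 2 h RT. Step 3: anti-H3K9me1 antibody and AlphaScreen beads, 10 min, then plate read.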
L3MBTL1 block – qHTS Assay for the Inhibitors of L3MBTL1 | Lethal(3)malignant brain tumor-like protein 1 (Homo sapiens), Q9Y468 | AlphaScreen L3MBTL1–H3K9me1 peptide binding | Potency, µM (doses to about 57.1 µM), inactives show top-dose activity, negative = inhibition, usual class: inhibitors | actives 0.66% (n = 230,000) | AID 485360, 2010; further: on the % scale 0 is the no-effect control and ±100 the full control effect; nearly all actives have a fitted effect of over 60% in size
Target sequence (Q9Y468 whole entry, looked up): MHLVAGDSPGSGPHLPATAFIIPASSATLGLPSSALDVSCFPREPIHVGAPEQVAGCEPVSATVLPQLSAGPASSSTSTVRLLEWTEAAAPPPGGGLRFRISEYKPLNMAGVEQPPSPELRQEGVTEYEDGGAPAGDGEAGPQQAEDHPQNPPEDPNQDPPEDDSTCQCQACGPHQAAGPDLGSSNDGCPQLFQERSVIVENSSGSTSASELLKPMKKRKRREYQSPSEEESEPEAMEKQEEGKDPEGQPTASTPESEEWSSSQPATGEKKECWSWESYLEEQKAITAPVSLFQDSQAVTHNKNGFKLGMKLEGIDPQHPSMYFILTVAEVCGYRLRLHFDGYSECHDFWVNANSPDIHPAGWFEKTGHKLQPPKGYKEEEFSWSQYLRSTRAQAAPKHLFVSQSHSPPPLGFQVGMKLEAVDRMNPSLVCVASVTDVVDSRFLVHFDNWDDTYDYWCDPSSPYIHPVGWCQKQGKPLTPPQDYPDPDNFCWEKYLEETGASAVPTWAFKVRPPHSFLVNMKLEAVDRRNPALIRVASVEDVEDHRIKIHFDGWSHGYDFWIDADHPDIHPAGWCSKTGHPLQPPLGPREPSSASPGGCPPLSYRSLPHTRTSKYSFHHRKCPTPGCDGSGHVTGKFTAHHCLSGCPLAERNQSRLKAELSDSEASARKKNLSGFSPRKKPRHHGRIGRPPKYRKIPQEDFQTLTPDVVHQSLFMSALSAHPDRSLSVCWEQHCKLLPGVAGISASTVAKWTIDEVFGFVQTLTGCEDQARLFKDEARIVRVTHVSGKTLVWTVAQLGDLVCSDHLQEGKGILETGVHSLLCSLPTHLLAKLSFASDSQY
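L3MBTL1 (50 nM) pre-complexed 30 min with biotinylated H3(1-15)K9me1 peptide (75 nM), then compounds added for 30 min at room temperature; AlphaScreen streptavidin donor/nickel chelate acceptor beads (10 ug/mL final) read after 30 min dark incubation.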
HP1b binding inh – HTS for Inhibitors of HP1-beta Chromodomain Interactions with Methylated Histone Tails; Chromobox protein homolog 1 (Homo sapiens), P83916; AlphaScreen HP1-beta / biotin-H3K9me3 peptide binding; Potency, µM (series often up to 114 µM), inactives show at the top dose activity change, negative = inhibition, usual class: inhibitors; actives 0.56% (n = 390,000); AID 540317, 2011; further: nearly all actives have a fitted effect of over 70% in size
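Compound inhibition of the preformed complex between 50 nM HP1-beta and 50 nM biotinylated H3K9me3 peptide was read by AlphaScreen. Buffer was PBS pH 7.4 with 0.01% Tween-20. Incubations ran 30 min at room temperature, with 10 ug/mL donor/acceptor beads.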
The depositor's hits bear a star; [ ] = another dose, or the depositor's remark. The call rests on the fitted dose curve; in most records, active means well fitted curve in the direction sought with a large enough effect; inconclusive means small, poorly fitted or top-dose-only effect, or another doubt; inactive means no such curve, though single readings can be large; an effect the other way counts as inactive or inconclusive. Potency means the concentration at half of the fitted maximal effect.

Screening CC(=O)Nc1nnc(SCc2cc(=O)c3cccc(Cl)c3[nH]2)s1 returned BAZ2B inh -7%, JMJD2A Tudor -32%, G9a inh 31%[59 µM] and HP1b binding inh 19%[57 µM].
For COc1cc2ccc(=O)oc2cc1O the results were BAZ2B inh 2%, JMJD2A Tudor -9%, Sfp inh 4%, G9a inh -45%[12.7 µM], L3MBTL1 block -1% and HP1b binding inh 68%.
Screening COc1ccc(/C(=N\Nc2ccccc2C(=O)O)c2ccccc2)cc1 returned BAZ2B inh -34%, JMJD2A Tudor inconclusive, Sfp inh 2%, G9a inh 35µM* and HP1b binding inh -3%.
Cc1cc(N)ccc1NC(=O)CN1CCCC1 was read as BAZ2B inh 50µM*, JMJD2A Tudor 22µM*, Sfp inh inconclusive, G9a inh 25µM* and HP1b binding inh inconclusive.
For O=C1NN(c2ccc(F)cc2)C(=O)/C1=C/c1cccs1 the results were BAZ2B inh -36%, JMJD2A Tudor -32%, Sfp inh 10%, G9a inh 45µM*, L3MBTL1 block -17% and HP1b binding inh -17%.
COc1ccc2sc(N(CCCN(C)C)C(=O)c3ccc(S(=O)(=O)N4CCc5ccccc5C4)cc3)nc2c1 was read as BAZ2B inh -39%, JMJD2A Tudor 56µM*, G9a inh 32µM*, L3MBTL1 block -13% and HP1b binding inh -25%.
Screening CCOc1ccc2cc(C3CC(c4ccco4)=NN3S(=O)(=O)c3ccccc3)c(Cl)nc2c1 (stereo not given) returned BAZ2B inh inconclusive, JMJD2A Tudor -34%, Sfp inh -6%, G9a inh 10µM*, L3MBTL1 block -1% and HP1b binding inh -7%.
Screening CCCCc1nn2c(=O)cc(COC(=O)c3cccc(NC(=O)c4cccs4)c3)nc2s1 returned BAZ2B inh -6%, JMJD2A Tudor -22%, G9a inh -7%[59 µM] and HP1b binding inh 2%.
`CCCOc1ccc(C2C(=O)N(C3CCCCC3)CC(=O)N2CCCOCC)cc1OC` (stereo not given) gave BAZ2B inh 5%, JMJD2A Tudor 8%, Sfp inh -2%, G9a inh 7.9µM*, L3MBTL1 block 5% and HP1b binding inh 36%.
`ON(CCc1ccccn1)Cc1ccccc1` gave JMJD2A Tudor -8% and HP1b binding inh 44%.
COc1ccc(NS(=O)(=O)c2c(C)nc3scc(C)n3c2=O)cc1 was read as BAZ2B inh -15%, JMJD2A Tudor -3%, G9a inh 0%[59 µM] and HP1b binding inh 34%.
Screening CCOC(=O)N1CCC(NC(=O)CS(=O)(=O)Cc2nc(-c3cccc(Cl)c3)oc2C)CC1 returned BAZ2B inh -10%[57.1 µM], JMJD2A Tudor -26%, Sfp inh -1%, G9a inh -18% and HP1b binding inh 21%.
For Cc1ccc2c(c1)N(C(=O)CCC(=O)NCc1cccc(F)c1)CC(C)O2 (stereo not given) the results were BAZ2B inh -1%, JMJD2A Tudor -19%, G9a inh -6%[59 µM] and HP1b binding inh 26%.
Screening COc1cc(C(C)=O)ccc1OCCCN1CCC(Cc2ccccc2)CC1 returned BAZ2B inh 56µM*, JMJD2A Tudor inconclusive, Sfp inh -10%, G9a inh 35µM* and HP1b binding inh inconclusive.
`CC1CC(C)CN(C(=O)CCCNC(=O)c2ccc(Cl)cc2)C1` (stereo not given) gave BAZ2B inh 1%, JMJD2A Tudor -10%, Sfp inh 14%, G9a inh 39% and HP1b binding inh 37%.
Screening CCN(CCCNC(=O)COc1cc(=O)n(CC)c2ccccc12)c1ccccc1 returned BAZ2B inh inconclusive, JMJD2A Tudor inconclusive, Sfp inh -16%, G9a inh 11µM*, L3MBTL1 block -14% and HP1b binding inh -5%.
Screening O=C(c1ccccc1)N1CCN(C(=O)c2nn3c(C(F)(F)F)cc(-c4ccccc4)nc3c2Br)CC1 returned BAZ2B inh 3%, JMJD2A Tudor -12%, Sfp inh -5%, G9a inh 10% and HP1b binding inh 12%.
`Cc1nc2ccccc2nc1SCC(=O)c1ccccc1` gave BAZ2B inh 31%, JMJD2A Tudor 6%, Sfp inh 45µM*, G9a inh inconclusive, L3MBTL1 block 21% and HP1b binding inh 13%.
`O=C(O)COc1ccc(/C=N/n2c(COc3ccccc3)nc3ccccc3c2=O)cc1` gave BAZ2B inh 8%, JMJD2A Tudor -13%, Sfp inh 26%, G9a inh inconclusive, L3MBTL1 block 10% and HP1b binding inh 23%.
Screening Cc1ccc(C2C(C(N)=S)=C(N)OC3=C2C(=O)CC(C)(C)C3)cc1 (stereo not given) returned BAZ2B inh -28%, JMJD2A Tudor -18%, Sfp inh 3.5µM*, G9a inh inconclusive, L3MBTL1 block -2% and HP1b binding inh -12%.
Cc1cccc(Nc2nc(C)cc(C)c2C#N)c1 was read as BAZ2B inh 0%, JMJD2A Tudor 2%, Sfp inh 5%, G9a inh -4%[0.501 µM], L3MBTL1 block -2%[2.29 µM] and HP1b binding inh 28%.
`CCOC(=O)c1c(C)[nH]c(C)c1S(=O)(=O)N(C)CC(=O)Nc1cc(Cl)ccc1C` gave BAZ2B inh -12%, JMJD2A Tudor -15%, G9a inh -8%[59 µM] and HP1b binding inh 21%.
Screening Cc1ccc(C(=O)c2sc(Nc3ccccc3)c(C#N)c2N)cc1 returned BAZ2B inh -32%, JMJD2A Tudor inconclusive, Sfp inh 3%, G9a inh inconclusive, L3MBTL1 block -3% and HP1b binding inh -2%.
Screening Cc1cccc(NC(=S)c2nc3ccccc3s2)c1 returned BAZ2B inh 8.9µM*, JMJD2A Tudor 50µM*, Sfp inh 2%, L3MBTL1 block inconclusive and HP1b binding inh 28µM*.
For COc1cccc(C(=O)NC(=S)Nc2ccccc2N2CCCC2)c1 the results were BAZ2B inh 28µM*, JMJD2A Tudor inconclusive, Sfp inh 25µM*, G9a inh 3%[12.7 µM], L3MBTL1 block -14% and HP1b binding inh 22µM*.
COc1cccc(CNC(=O)CCC(=O)N2CC(C)Sc3ccccc32)c1 (stereo not given) was read as BAZ2B inh -11%, JMJD2A Tudor -6%, G9a inh -4%[59 µM] and HP1b binding inh 20%.
`O=C(CC(NCc1ccccn1)C(=O)O)Nc1ccccc1Cl` (stereo not given) gave BAZ2B inh 2.8µM*, JMJD2A Tudor 20µM*, Sfp inh inconclusive, G9a inh 7%, L3MBTL1 block 20µM* and HP1b binding inh 59%.
Screening CC1CCN(CCCNC(=O)c2ccc(Cn3c(=S)[nH]c4ccc(Br)cc4c3=O)cc2)CC1 returned BAZ2B inh inconclusive, Sfp inh -14%, G9a inh 18µM* and L3MBTL1 block -29%.
